# Experimental data published in PubChem BioAssay AID2685 (National Center for Advancing Translational Sciences (NCATS), 2010).
# Hit rate of the full screen: of about 320,000 compounds, about 2,100 (0.66%) were called active. Not shown: some 53% with an inconclusive outcome. The sample holds actives, similar compounds and a random draw of the others, so the mix is not that of the screen. Calls follow the shape of the dose curve; as a rule, active = well fitted inhibition curve with a large enough effect in the signal ratio, with a control signal flat (not every such curve was filed as active); inconclusive = small, poorly fitted or top-dose-only effect, or effect the other way, or a change in a side signal; inactive = flat fitted curve, though single readings scatter; the % refers to the signal ratio.
# Experiment: qHTS Assay for Lipid Storage Modulators in Drosophila S3 Cells;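 as to cell number change: cells counted by Cell Tracker Red CMTPX staining in the red channel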; as to lipid storage change, negative = inhibition: % is scaled to controls: 0 for no effect and ±100 for the full control effect
# Conditions: BODIPY lipid droplet fluorescence, 18-24 h, cells fed with added oleic acid; cell number change: measured here: cell count max response; series mostly up to 46.1 µM
# Description: NIH Molecular Libraries Probe Production Centers Network [MLPCN] NIH Chemical Genomics Center [NCGC] MLPCN Grant: 1 R03 MH085686-01 Assay Submitter (PI): Beller, Mathias; Max-Planck-Institut fur Biophysikalische Chemie NCGC Assay Overview: Storing lipids as a reservoir for energy or the anabolism of elementary metabolites is a common feature of probably all cells and is conserved from bacteria to humans. The universal cellular lipid storage organelle is the so-called lipid storage droplet (LD). Although ubiquitous, LDs share a simple structure composed of a hydrophobic core that harbors the storage lipids, which is shielded by a droplet-specific phospholipid monolayer to which proteins are attached. The current model of LD biogenesis involves an incorporation of the lipid core into the membrane leaflets of the endoplasmic reticulum (ER) followed by a subsequent budding-like maturation of a LD, which ultimately pinches off. Once released, LD volume can increase by localized lipogenesis or fusion of existing droplet. Storage lipids are re-mobilized enzymatically by lipase activity. Lipase regulation in the adipocyte is heavily studied and involves multiple components including catecholamine signaling, the LD-associated proteins Perilipin and comparative gene identification (CGI-58) and at least two lipases named hormone sensitive lipase (HSL) and adipocyte triglyceride lipase (ATGL). LD regulation outside of the adipocyte is poorly understood and only few components are known. However, there is an urgent need to learn more about ectopic fat depots as mislocalized storage of lipids, for example in the liver or muscle, is an eminent health problem associated with insulin resistance or the metabolic syndrome. We developed a laser-scanning cytometer assay to enable 1,536-well screening and combined the results of the small molecules screen with an RNAi database based on lipid storage.
# Triacsin C (Sigma-Aldrich T-4540), an inhibitor of long-chain fatty acyl CoA synthetase that blocks synthesis of triglycerides, was used as a positive control for lipid under-storage. A total of 23 nL of compound solution of different concentrations were transferred to the assay plates using a Kalypsys pin tool equipped with a 1,536-pin array containing 10-nL slotted pins (FP1S10, 0.457-mm diameter, 50.8 mm long; V&P Scientific). One microliter of oleic acid (400 uM) was added, and the plate was lidded with stainless steel rubber gasket lined lids containing pinholes. […] Fluorescence was detected by excitation of the fluorophores with a 488-nm laser on an Acumen Explorer (TTP Lab Tech). The total intensity in channel 2 (500-530 nm) reflected lipid droplet accumulation. Cells were detected using channel 3 (575-640 nm) with 5-um width and 100-um depth filters. The ratio of the number of objects in PMT channel 2 over the number of objects in PMT channel 3 was also calculated. Percent activity was computed relative to an internal control (100% inhibited lipid droplet deposition due to the presence of 20 uM Triacsin C), which was added to 32 wells/plate.
# Potency is read from the fitted curve at half-maximal effect.
Compound,Potency,cell number change,"lipid storage change, negative = inhibition"
O=C(Cc1ccccc1)NCC(=O)N/N=C/c1ccc([N+](=O)[O-])s1,16.4 µM (active),17.1%,
CCCN1Cc2cccc(C(=O)NCCCOC(C)C)c2C1=O,inactive,2.03%,
CCc1ccc(-c2cc(C)no2)cc1S(=O)(=O)NCCc1ccccc1,inactive,13.1%,
COc1ccc(C(=O)N/C(=C\c2cn(C)c3ccccc23)C(=O)N2CCN(C)CC2)cc1OC,inactive,0.763%,
COc1ccc(NC(=O)NC2CCCCCCC2)c(OC)c1,inactive,-0.578%,
COc1ccc(/C=N/OCC(=O)N2CC3(C)CC2CC(C)(C)C3)cc1 (stereo not drawn),inactive,10.1%,
O=C(CC1C(=O)NCCN1Cc1ccc(-c2ccccc2)cc1)NCCOc1cccnc1 (stereo not drawn),inactive,-0.0435%,
Cn1c(SCC(=O)N2CCN(c3ccccc3)CC2)nnc1-c1ccccc1,inactive,1.56%,
CCOC(=O)N1CCN(C(=O)C2CCN(S(=O)(=O)N3CCC4(CC3)OCCO4)CC2)CC1,inactive,,
Cc1cc(NC(=O)COC(=O)c2ccccc2[N+](=O)[O-])no1,inactive,-0.913%,
Cc1ccc(NS(=O)(=O)c2ccc(CCC(=O)NCc3ccccn3)cc2)cc1,2.59 µM (active),-13.1%,
COC(=O)c1cc(C(=O)Nc2cccc(C)n2)cc([N+](=O)[O-])c1,inactive,,
COCCCN(C(=O)c1ccccc1)c1nc(-c2ccc(OC)cc2)cs1,9.2 µM (active),5.82%,
CCN(Cc1ccccc1)S(=O)(=O)c1ccc(C(=O)N(CCCN(C)C)c2nc3cc(OC)ccc3s2)cc1,inactive,7.95%,
CC(NC(=O)CC1Nc2ccccc2NC1=O)c1ccccc1 (stereo not drawn),inactive,,
COc1ccc(CCNC(=O)c2cc3c(=O)n4ccccc4nc3n(Cc3ccco3)c2=N)cc1OC,inactive,-20.4%,
COc1ccc(CN(C)S(=O)(=O)c2nnc(NC(=O)c3cccc(F)c3)s2)cc1,inactive,,
C=CCOc1cccc(C2C(C(=O)c3ccco3)=C(O)C(=O)N2Cc2cccnc2)c1 (stereo not drawn),inactive,4.96%,
O=C(Nc1nc2c(F)cc(F)cc2s1)c1ccc2c(c1)OCCO2,inactive,6.09%,
CCOC(=O)CC(/C(C)=N\O)c1ccccc1 (stereo not drawn),inactive,-0.923%,
Cc1c(C(=O)O)sc2nc(/C=C/c3cccc(O)c3)[nH]c(=O)c12,inactive,5.19%,

Compound,Potency,cell number change,"lipid storage change, negative = inhibition"
COc1cc(C(=O)OCC(=O)Nc2cccc(S(=O)(=O)N3CCOCC3)c2)ccc1OCC(C)C,inactive,0.792%,
Nc1c(N(CCC2=CCCCC2)C(=O)C2CC2)c(=O)[nH]c(=O)n1Cc1ccccc1,inactive,10.2%,
O=C(CS(=O)(=O)c1ccccc1)Nc1ncc([N+](=O)[O-])s1,inactive,-6.25%,
O=C(OCCOCCN=C1NS(=O)(=O)c2ccccc21)C1CC(=O)N(c2ccccc2)C1 (stereo not drawn),8.2 µM (active),,
O=C(Nc1ccc(Cl)cc1)Nn1cnnc1,inactive,8.74%,
CCc1ccc(C(=O)c2cnc3ccc(OC)cc3c2N2CCN(CC)CC2)cc1,inactive,-13.9%,
Cc1c(C(=O)N2CCCCC2)c(S(=O)(=O)NCCc2ccccc2)c(C)n1C,inactive,-0.59%,
Cc1ccc2nc(SC(C)C(=O)N3CCCC3)[nH]c2c1 (stereo not drawn),inactive,17.4%,
CCCN(CC1CC1)C(=O)COC(=O)c1oc2ccc(OCC)cc2c1C,4.61 µM (active),2.78%,
COc1ccccc1OCC(=O)Nc1cc(NC(=O)COc2ccccc2OC)cc(C(=O)O)c1,inactive,-10.7%,
Cc1cc(N=Nc2c(O)c3ccccc3[nH]c2=O)ccc1N=Nc1ccc(C(=O)N(C)C)cc1,20.6 µM (active),-11.6%,
O=C(CCN1CCN(C(=O)c2ccccc2)CC1)c1ccc(Br)cc1,inactive,16%,
COc1cc(NC(=S)N(C)CCC#N)c(OC)cc1Cl,inactive,-2.16%,
Cc1cc(C(=O)NCCCN2CCN(c3cc(Cl)ccc3C)CC2)n(-c2ccccc2)n1,,12.1%,-3.15% [at 9.22 µM] (inactive)
CCC(Sc1ccc(C(=O)O)cc1)C(=O)O (stereo not drawn),inactive,22.4%,
COc1cccc2oc3cc(C#Cc4ccccn4)ccc3c(=O)c12,18.4 µM (active),-23%,
COc1cccc(C2=NOC(C(=O)Nc3ccc(OC)c(OC)c3)C2)c1 (stereo not drawn),11.6 µM (active),,
CC(=O)c1cccc(NC(=O)N2CCCCCC2)c1,inactive,-8.42%,
CC12CN(C(=O)c3ccc(Cl)cc3)C3(C#N)CC1CCC23C (stereo not drawn),inactive,,
CCOc1ccccc1C(=O)N[C@H](C(=O)OCc1cc(=O)oc2cc(C)ccc12)C(C)C,inactive,1.89%,
O=C(NCCCc1ccccc1)C1CC(=O)N(c2ccc3c(c2)OCCO3)C1 (stereo not drawn),inactive,12.6%,

Compound,Potency,cell number change,"lipid storage change, negative = inhibition"
Cc1ccc(SCc2cc(=O)n3[nH]c(C)nc3n2)cc1,inactive,,
O=C(CN1CCN(Cc2ccccc2Cl)CC1)N/N=C/C=C\c1ccccc1[N+](=O)[O-],inactive,0.435%,
COc1ccc(COC(=O)c2sc3nc4n(c(=O)c3c2C)CCC4)cc1,inactive,,
COc1ccc2[nH]c(=O)c(CN(CCN(C)C)C(=O)NCc3ccccc3)cc2c1,inactive,17.8%,
COc1ccc(S(=O)(=O)Nc2ccccc2N2CCOCC2)cc1[N+](=O)[O-],inactive,0.857%,
O=C(CSc1nnnn1C1CCCC1)NCc1ccc2c(c1)OCO2,inactive,,
CC(NC(=O)CN(c1ccc(F)cc1)S(C)(=O)=O)c1ccccc1 (stereo not drawn),4.11 µM (active),-10.2%,
COc1ccc(C2(C(=O)Nc3ccc(C(=O)N4CCOCC4)cc3)CCOCC2)cc1,inactive,6.9%,
COc1ccc(NC(=O)C2=CC(c3ccc(C)cc3)=NS(=O)(=O)N2C)cc1,5.17 µM (active),4.61%,
CC(=O)c1cccc(N(CC(=O)NC2CCCCC2)C(=O)CNC(=O)c2cccs2)c1,inactive,16.1%,
CCC(=O)Nc1nnc(SCCOC)s1,inactive,,
CC/C(O)=C(/C#N)c1nnc2n1CCCCC2,inactive,8.5%,
COc1ccccc1CNC(=O)C1CCN(S(=O)(=O)c2ccc(N3CCCC3=O)cc2)CC1,inactive,16.5%,
Cc1ccc(NC(NC(=O)c2cccs2)C(Cl)(Cl)Cl)cc1C (stereo not drawn),inactive,4.44%,
Cc1nn(-c2ccc(F)cc2)c(C)c1CN1CCN(CCC(C)C)C(CCO)C1 (stereo not drawn),inactive,12.5%,
Cc1cc(=O)oc2cc(OCC(=O)OCC(=O)Nc3ccc(C(N)=O)cc3)ccc12,inactive,4.9%,
COc1ccc(N2CCCn3c2nc2c3c(=O)n(CCN3CCOCC3)c(=O)n2C)cc1,inactive,-8.81%,
CC(C(=O)NC1CCCCC1)N1C(=O)C2C3C=CC(C3)C2C1=O (stereo not drawn),1.84 µM (active),-1.76%,
NS(=O)(=O)c1ccc(CNc2ncnc3sccc23)cc1,inactive,-15.1%,
Cc1ccccc1OCC(=O)Nc1c2c(nn1C(C)(C)C)CS(=O)(=O)C2,inactive,-4.53%,
